According to PubChem BioAssay AID1508600 (Functional Genomics Laboratory (NCATS/FGL), 2020):
About 3,700 (7%) of roughly 53,000 sequences were called active.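 How the source made its calls: active means gene knockdowns whose robust z-score for IL-1 alpha signal is at least 2 or at most -2, so actives lie on both sides; inactive means the rest.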 The entries come from a sample that favours actives as a whole.

Assay: Components of the Cytosolic LPS Sensing Pathway: Gene Identification via Genome-wide siRNA Screen;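 further: robust z of the log signal after scaling to non-targeting control siRNA wells of the plate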
Conditions: RAW264.7 macrophages, IL-1a HTRF, actives lie on both sides, screened at 100 nM (by protocol), cells primed 5 h with Pam3CSK4 first
Procedure, shortened: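 Read-out: IL-1a HTRF on supernatant, divided by plate negative-control median ×100, log-transformed and converted to robust z-score. Cells were RAW264.7 given 100 nM siRNA, Pam3CSK4-primed 5 hours, then LipidA-transfected 24 hour.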
In the case of GGAAGGACUGUCAAAUGGCTT against Med11, the z-score is reported as -0.171 (inactive).
With GCCAAUUGAGUCGUCUAUCTT against Rps6ka1 the z-score was 2.41 (active).
In the case of GGUUUAGCUGCAUUAAAAGTT against Lrrc27, the z-score is reported as 0.956 (inactive).
For CGACUAUCAGCAGCUGAAGTT against Igf1r, the z-score was 5.27 (active).
With GGAAUCAGCUAAUGAUUUCTT against Tyw1 the z-score was 0.819 (inactive).
For GGAGACAAAGCAUUAUCUATT against Usp33, the z-score was -0.366 (inactive).
With GGAACAGCCUAUGUGGUCUTT against Sf3b6 the z-score was -2.17 (active).
With GGUGAACCUGGAAGAACUATT against Manea the z-score was 1.64 (inactive).
In the case of GCAUCGAAAAUCUUUCCAATT against Fibcd1, the z-score is reported as 1.6 (inactive).
For CGACCAGCCAUGGUACAAATT against Ptprd, the z-score was -0.83 (inactive).
With GGCUUUUUGUUAAGGCAGCTT against Ap1ar the z-score was 1.59 (inactive).
In the case of CCUAAAGAAAGGUUAAAGATT against Sfr1, the z-score is reported as -0.763 (inactive).
With GGCAUUCAGGAAGUUACUGTT against Krt75 the z-score was -1.63 (inactive).
For GGAGGAGCGUACUAUUUAATT against Slc12a2, the z-score was 3.34 (active).
For GCACGGCGAAAAAAUCUUCTT against Katnal2, the z-score was -0.167 (inactive).
With GCCAUGCAAAUCGAUGGGUTT against Rora the z-score was -2.69 (active).
With GCGCAAAGAUGGCUAUUGCTT against Adamts3 the z-score was 1.42 (inactive).
In the case of GGAUGGAACAUAUGAUUAGTT against Vmn1r234, the z-score is reported as 0.653 (inactive).
For GGCCACAGUAAUGGGAAAUTT against Cga, the z-score was -0.208 (inactive).
In the case of GGUGGAAGACUUCAGUGAATT against Clgn, the z-score is reported as 0.384 (inactive).
With GGCAUUUACCAAGUUCCUGTT against Olfr522 the z-score was -1.26 (inactive).
In the case of GCUGAUUCCGUGUCCCAACTT against Gng2, the z-score is reported as 3.42 (active).
With GGGCUGGAAUCUAGGAAGUTT against Ccr10 the z-score was 2.68 (active).
In the case of GCAGUAUAAGAAUUUCAUGTT against Thada, the z-score is reported as -0.325 (inactive).
With GGGAAAGUCGUUGAAAUUUTT against Stx18 the z-score was 0.941 (inactive).
For GGCGAAAUGGUAAACCGAGTT against Adgrg2, the z-score was 0.0183 (inactive).
In the case of UAUUGUCACCGUCUUAGGCTT against Olfr1028, the z-score is reported as -2.84 (active).
In the case of CGACAGACAUCGCUAUAAUTT against Gm11437, the z-score is reported as -0.296 (inactive).
For GGAGCAGUUACAGGAAAUCTT against Cdr2, the z-score was -2.11 (active).
For “GGCUAACCGUAUCAGUCAUTT against Podnl1”, the z-score was -1.23 (inactive).
For “CCACUUAGGUUAGAAAGAATT against R3hdm1”, the z-score was -0.77 (inactive).
With GGUAUGGAAGACAAAACCUTT against Nlrp1a the z-score was 0.61 (inactive).
In the case of GGAUUUUCAAAGAGGACACTT against Cdca7l, the z-score is reported as 0.735 (inactive).
With GGGAGGAAGAAGAAGGUCATT against Atp1b4 the z-score was -0.193 (inactive).
For GGAGAUCUCACCGACAUUGTT against Cpt1c, the z-score was -1.22 (inactive).
For GGAUAGCACAGCCCUACAUTT against Kcns1, the z-score was -0.197 (inactive).
For GGUGGAUGUCUUCUUCAACTT against Gata2, the z-score was 0.697 (inactive).
For GGUUUUGAAAAAGCAUCAATT against Myoz2, the z-score was -0.365 (inactive).
With GCUACAGAACCUGCUCUACTT against Thoc5 the z-score was 0.391 (inactive).
With CGAAUCAUGUGUUUGCACATT against Camkk2 the z-score was 1.21 (inactive).
In the case of GCGAGCUAUUCUUCCUUGUTT against Eif4a1, the z-score is reported as -2.13 (active).
For GCUGCCGUUUAAAUAUAUGTT against D10Wsu102e, the z-score was 0.31 (inactive).
For CCGAGGACUAUUUGAAACGTT against Mrtfa, the z-score was -1.46 (inactive).
In the case of GGAAAUCAGAGCUGAGUUATT against Ankrd6, the z-score is reported as 0.0763 (inactive).
With GGUUUGUAAAGGUUAUGACTT against Nell2 the z-score was 0.0203 (inactive).
In the case of GCUACAGGAUAAGUCCAAUTT against Kpnb1, the z-score is reported as -2.01 (active).
For CCGAAGCCUUGAAAGCAGUTT against Shq1, the z-score was 0.302 (inactive).
In the case of GGCUAACUUUAGUGAGGUATT against 3110070M22Rik, the z-score is reported as 0.233 (inactive).
For GGAUAACGUAAUGAAGAUCTT against Fgfr1, the z-score was -0.866 (inactive).
With GCUACUAAGCACCUAGAGATT against Fxr2 the z-score was -0.932 (inactive).
With GGUGGAAGACAAGAGGAUATT against Sytl5 the z-score was -0.474 (inactive).
In the case of GCUAAUCCAGGACUGUUUATT against Trim14, the z-score is reported as -1.66 (inactive).
For GGAUCAAAUAACAAUGACATT against Hfm1, the z-score was -0.567 (inactive).
For GGACAAGGAGUAUUAUGUGTT against Nrxn3, the z-score was -0.372 (inactive).
In the case of GGAAGAAGCAGGUGAUUAATT against Grb14, the z-score is reported as -1.24 (inactive).
In the case of GGAAUACGAAGAGAUUAUATT against Zw10, the z-score is reported as 0.65 (inactive).
With GGAACCAGGUAGCAGAUCUTT against Cdk2ap2 the z-score was -2.61 (active).
For UCAACAGGGCUGAUAUCCCTT against Acsl5, the z-score was -1.61 (inactive).
In the case of GGCAGAUCAGAAUUGAAUUTT against Fgd6, the z-score is reported as -0.528 (inactive).
With UUUGAACAGUCACUCCUCGTT against Ipcef1 the z-score was 2.18 (active).
In the case of GGGAAGGAUUAUGUCAAAUTT against Kit, the z-score is reported as 0.328 (inactive).
With GGAAAGCUUACAGUUGAAATT against 4933427D06Rik the z-score was 0.992 (inactive).
In the case of GGAGAGAAACUGCGUGUAATT against Sla, the z-score is reported as 1.46 (inactive).
In the case of GGAGAAGCAAAACUUUUAATT against Snrpa1, the z-score is reported as -2.87 (active).
In the case of GGCCAUAGUGAAGAAAGAATT against Plaat3, the z-score is reported as -0.754 (inactive).
In the case of CGGUUAACUGGAAAGUGCGTT against Tmem132e, the z-score is reported as 2.99 (active).
In the case of GGGUAGGCAAAGUUUUCAATT against 1700029M20Rik, the z-score is reported as 4.63 (active).
For GGGCAGUCUGAUAGAGGAUTT against Adam30, the z-score was -0.632 (inactive).
For GGCUACAAGUGGGAAUUCATT against Cmtm2b, the z-score was 1.61 (inactive).
With CGCUGAAAUGGUGAAUAAATT against Recql the z-score was -0.0529 (inactive).
For GGUCCCAUUCAGUGUGUGUTT against Cdk10, the z-score was 2.98 (active).
For GCUCGGUAGGUAUUUUCUGTT against Tmem164, the z-score was -0.13 (inactive).
For GGGAAACUUCUUCAUGGGUTT against Dazap2, the z-score was 0.0384 (inactive).
In the case of GGAAAAAAGGUCUGUAAAUTT against Ubl4b, the z-score is reported as 0.223 (inactive).
In the case of “GGAAGUAAAGAGGAUCUCATT against Vat1l”, the z-score is reported as -0.678 (inactive).
With GAAUAUGUGGCUCUGGGUCTT against G6pc3 the z-score was -0.414 (inactive).
With CGUACAACACGGAAACCUATT against Paqr5 the z-score was -0.448 (inactive).
With “GGUCCUUAACCGCUAUGCATT against Esrp2” the z-score was 0.294 (inactive).
With GCACAUCACAAGAAUUACUTT against Lhfpl1 the z-score was -0.0486 (inactive).
For GGAUCCGUGCUGAAGUUUUTT against Cep20, the z-score was -0.338 (inactive).
In the case of GGAAAUCGAGAGAAAUUCATT against Tead2, the z-score is reported as 2.07 (active).
In the case of CCAUAAGCGAAAUGCCUUCTT against Areg, the z-score is reported as 0.201 (inactive).
In the case of GGCAGUAUGAGAGGUAUUUTT against Entpd7, the z-score is reported as 0.345 (inactive).
In the case of CCGUCACUUUUAACCAUGUTT against Speg, the z-score is reported as 4.19 (active).
In the case of CGAUUUGCCCAAUAAAGAATT against Scn9a, the z-score is reported as 0.223 (inactive).
With CCAUGUGACAAAGCCUACCTT against Fam131b the z-score was 0.845 (inactive).
With CGACUUGAACUCUAUGGCGTT against Ascl1 the z-score was -0.12 (inactive).
With GGCAAUGACCUUGUAAAGATT against Tomm34 the z-score was -1.56 (inactive).
For GGCUUAAGGCUAAUGGUCUTT against Fxyd5, the z-score was -0.778 (inactive).
For GCUACUUAAGGGUUUGGAUTT against Pcdhb3, the z-score was 4.67 (active).
For GGUGAUAAAGCUAUGUAUUTT against Ccn2, the z-score was 0.147 (inactive).
In the case of CGAAAGCAUUGCCUACUUUTT against Anks3, the z-score is reported as 0.843 (inactive).
In the case of GGCUCCAUAUGGAAUGCAGTT against Ets2, the z-score is reported as 0.571 (inactive).
With GGGACAAAACCUUGAUGGUTT against Vmn1r200 the z-score was -0.254 (inactive).
In the case of AGGUCAAUAAAGAGUGUGATT against Fam25c, the z-score is reported as -1.66 (inactive).
For GGUGACUAACGAGAUCAUUTT against Slc19a1, the z-score was 0.913 (inactive).
With GGACGAUAGGACCCAAAGGTT against Sh3tc1 the z-score was 0.668 (inactive).
In the case of GCAGUUAUGUUAUAGCUGCTT against Ctu2, the z-score is reported as 0.0152 (inactive).
In the case of CCCACUUUGAGGAAAGCUATT against Itprip, the z-score is reported as -2.46 (active).
In the case of GGUGUCAACCAGUUGUUUUTT against Nr2c1, the z-score is reported as -1.2 (inactive).
With GGAGAAACUUCUUUAAAGCTT against 5830427D03Rik the z-score was 0.573 (inactive).
With CGAGCAAAUCUCAUUCAAGTT against Oxgr1 the z-score was 3.07 (active).
For CGAGUGUUUGGACAACAAUTT against Ldlr, the z-score was 0.391 (inactive).
For GGAGAUGUAACCAUAGGCCTT against Dctn6, the z-score was 2.07 (active).
In the case of GGGAAAUGGAGGAUAAUUATT against Zmat1, the z-score is reported as -0.172 (inactive).
For CCUCAGGAUACAGACCCACTT against Frg2f1, the z-score was -0.35 (inactive).
In the case of GGAGUAGAAGAAGAGGAGUTT against Mrpl50, the z-score is reported as 0.946 (inactive).
